FBW7 act: activators of human E3 ligase FBW7; Q969H0; AlphaScreen FBW7–phospho-cyclin E peptide binding, activator screen; normalized activity (activation), % at 26.1 µM; 650,000 compounds, 0.13% hits; AID 1259310; in the data active = normalized activity above about 1.9%;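 note: purified mutant Fbw7 with reduced substrate affinity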
MITF inh: blocks human microphthalmia-associated transcription factor; 650,000 compounds, 0.91% hits; O75030; AlphaScreen MITF homodimerization, bead proximity signal; inhibition, % at 2.6 µM; in the data active = inhibition above about 50%;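 note: 0% = vehicle wells with protein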
GPR151 ag: activates the human receptor GPR151. PathHunter beta-arrestin GPR151 cells, luminescence. activation, % at 11.2 µM. 650,000 compounds, 1% hits. AID 1508602; in the data active = activation above about 4.9%;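 note: 0% = median of compound wells and 100% = cells with positive control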
Target sequence (Q8TDV0 whole entry, looked up): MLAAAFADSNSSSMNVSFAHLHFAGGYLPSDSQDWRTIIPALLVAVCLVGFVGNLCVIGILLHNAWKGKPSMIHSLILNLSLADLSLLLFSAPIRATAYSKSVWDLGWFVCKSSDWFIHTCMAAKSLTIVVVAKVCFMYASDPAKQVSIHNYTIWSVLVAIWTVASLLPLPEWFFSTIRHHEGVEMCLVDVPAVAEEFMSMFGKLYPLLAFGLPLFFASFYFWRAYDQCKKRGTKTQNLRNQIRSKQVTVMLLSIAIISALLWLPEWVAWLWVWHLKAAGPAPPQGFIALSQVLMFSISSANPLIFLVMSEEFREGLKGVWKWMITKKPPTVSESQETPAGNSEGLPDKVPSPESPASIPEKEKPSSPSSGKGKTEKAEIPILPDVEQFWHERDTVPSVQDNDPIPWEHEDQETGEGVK
TEAD-YAP block: TEAD-YAP interaction inhibition. inhibition, % at 9.12 µM. AID 1259422. HEK-TIYL cells, TEAD-Gal4/YAP UAS-luciferase luminescence. 640,000 compounds, 1.4% hits; in the data active = inhibition above about 32%;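 note: 0% = median of test compound wells and 100% = reference inhibitor wells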
GPR151 conf act: confirmation of human GPR151 activators; AID 1508609; shares compounds with GPR151 ag; activation, % at 11.2 µM; GPR151 PathHunter beta-arrestin cells, luminescence, 90 min; % of EA-reagent control over plate median; 6,700 tested, under 10 active;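 active = mean percent activation across replicates above the confirmation screen cutoff of 4.91%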
GPR119 ag: counter-screen for GPR151 activators: effect on human GPR119; 6,700 compounds, 0.3% hits; shares compounds with GPR151 ag; GPR119 PathHunter beta-arrestin cells, luminescence, 90 min; 0 = compound-well median, 100 = enzyme-acceptor control; activation, % at 11.2 µM; AID 1508611;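 active = mean percent activation in the counterscreen above 29.09%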;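 note: counterscreen on off-target GPR119 to flag nonselective hits from the GPR151 activator screen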
* marks the source's active call; other numbers are inactive results. Sampled rows, rich in hits. Any-hit rate of the full collection: about 3.5%.

What do the screens show for `CCCOc1ccc(C2NC(=O)NC(C)=C2C(=O)OC2CCCCCC2)cc1` (stereo not drawn)?
FBW7 act: 0; MITF inh: -13; GPR151 ag: 1; TEAD-YAP block: 2

What do the screens show for `CCN(CC)C(=O)CN(c1ccccc1)S(=O)(=O)c1ccc(C)cc1`?
FBW7 act: 0; MITF inh: 13; GPR151 ag: 6.4*; TEAD-YAP block: -3; GPR151 conf act: 2; GPR119 ag: 12

How did COc1ccc(C2(NC(=O)c3snnc3C)CCCCC2)cc1 do in these assays?
FBW7 act: 0; MITF inh: 1; GPR151 ag: 20*; TEAD-YAP block: 0; GPR151 conf act: 0; GPR119 ag: -1

How did Nc1cc(Cl)ccc1N1CCCCC1 do in these assays?
FBW7 act: 0; MITF inh: -9; GPR151 ag: -1; TEAD-YAP block: -14

What do the screens show for `CCCc1cc(C(=O)Nc2sc(C)c(CC)c2C(N)=O)cs1`?
FBW7 act: 1; MITF inh: 23; GPR151 ag: 9.1*; TEAD-YAP block: -28; GPR151 conf act: 0; GPR119 ag: 5

How did CCn1c(C(CC(C)C)NC(=O)C2CCC(OC)CC2)nc2cccnc21 (stereo not drawn) do in these assays?
FBW7 act: 0; MITF inh: 14; GPR151 ag: -1; TEAD-YAP block: -3

What do the screens show for `Cc1ccc(CN=Cc2c(NCc3ccc(C)cc3)nc3ccccn3c2=O)cc1`?
FBW7 act: 0; MITF inh: 1; GPR151 ag: 5.3*; TEAD-YAP block: -16; GPR151 conf act: 0; GPR119 ag: -1

How did CCn1c(=O)c2c(nc3n(CC)c(C)cn23)n(C)c1=O do in these assays?
FBW7 act: 0; MITF inh: -3; GPR151 ag: 1; TEAD-YAP block: 7

Results for O=C(CN1C(=O)S/C(=C\c2cccs2)C1=O)N1CCCC1 ?
FBW7 act: 0; MITF inh: 14; GPR151 ag: 5.5*; TEAD-YAP block: -3; GPR151 conf act: 0; GPR119 ag: 3

Results for CC1CN(C(=O)CCC(=O)NC2CCCC2)c2cc(Cl)ccc2O1 (stereo not drawn) ?
FBW7 act: 0; MITF inh: -3; GPR151 ag: 0; TEAD-YAP block: -4

Results for CCOC(=O)c1ccc(Nc2ncnc3c2cnn3Cc2ccccc2)cc1 ?
FBW7 act: 0; MITF inh: 25; GPR151 ag: 6.2*; TEAD-YAP block: 2; GPR151 conf act: -1; GPR119 ag: -14

What do the screens show for `COc1cc(Nc2nc(Nc3ccc(N4CCOCC4)cc3)nc3c2ncn3C(C)C)cc(OC)c1OC`?
FBW7 act: 0; MITF inh: 5; GPR151 ag: 0; TEAD-YAP block: 4

What do the screens show for `COc1ccc(Cl)cc1NC(=O)CN(c1cccc(Cl)c1)S(C)(=O)=O`?
FBW7 act: 0; MITF inh: -9; GPR151 ag: 6.8*; TEAD-YAP block: 11; GPR151 conf act: -1; GPR119 ag: 7

What do the screens show for `Cc1cc(C)c2sc(NC(=O)CCC3CCCC3)nc2n1`?
FBW7 act: 0; MITF inh: -6; GPR151 ag: 5.3*; TEAD-YAP block: -11; GPR151 conf act: 1; GPR119 ag: -7

How did CCCC(=O)Nc1sc(C)c(CC)c1C(=O)OCC do in these assays?
FBW7 act: 0; MITF inh: -4; GPR151 ag: 13*; TEAD-YAP block: 8; GPR151 conf act: 0; GPR119 ag: -8

What do the screens show for `COc1cc(C=O)ccc1OCc1ccc(C(=O)O)cc1`?
FBW7 act: 0; MITF inh: -13; GPR151 ag: 1; TEAD-YAP block: -7

How did COc1nc(NCCO)nc(-c2c(C)nn(C)c2C)n1 do in these assays?
FBW7 act: 0; MITF inh: 2; GPR151 ag: 14*; TEAD-YAP block: 8; GPR151 conf act: -1; GPR119 ag: -9

Results for CC1(CC(=O)N/N=C/c2cccc(OC3CSC3)c2)OCCO1 ?
FBW7 act: 0; MITF inh: 12; GPR151 ag: 5.9*; TEAD-YAP block: -3; GPR151 conf act: 0; GPR119 ag: 2

What do the screens show for `O=S(=O)(c1ccc(Br)cc1Cl)N1CCCC1`?
FBW7 act: 0; MITF inh: 16; GPR151 ag: -1; TEAD-YAP block: -5

What do the screens show for `OCCNc1nc(Nc2ccccc2)nc2c1ncn2-c1ccsc1`?
FBW7 act: 0; MITF inh: 13; GPR151 ag: 5.1*; TEAD-YAP block: 59*; GPR151 conf act: 0; GPR119 ag: -8

What do the screens show for `Cc1cc(C)n(-c2cc(NCCNC(=O)Nc3cccc(F)c3C)ncn2)n1`?
FBW7 act: 0; MITF inh: 2; GPR151 ag: -2; TEAD-YAP block: 16

How did O=C(NC1=Nc2cccc3cccc1c23)c1ccc([N+](=O)[O-])cc1 do in these assays?
FBW7 act: 0; MITF inh: 7; GPR151 ag: 5.5*; TEAD-YAP block: 2; GPR151 conf act: 0; GPR119 ag: -12

Results for CCOC(=O)c1c(-c2ccco2)csc1NC(=O)COC(=O)c1cc[n+]([O-])cc1 ?
FBW7 act: 0; MITF inh: 23; GPR151 ag: -1; TEAD-YAP block: 1

How did COc1ccc(NC(=O)c2ccc(Br)s2)cc1OC do in these assays?
FBW7 act: 0; MITF inh: 0; GPR151 ag: 8.8*; TEAD-YAP block: -29; GPR151 conf act: 0; GPR119 ag: 9

How did O=C(NC1(C(F)(F)F)N=C2SCCN2C1=O)c1ccc(F)cc1 (stereo not drawn) do in these assays?
FBW7 act: 0; MITF inh: 15; GPR151 ag: 3; TEAD-YAP block: 11

What do the screens show for `CN(C)/C=C/C=C1\CCc2ccccc2C1=O`?
FBW7 act: 0; MITF inh: 20; GPR151 ag: 0; TEAD-YAP block: -3

How did CC1(C)[C@H]2CC=C(CN3CCC(n4nccc4NC(=O)CCOc4ccccc4)CC3)[C@@H]1C2 do in these assays?
FBW7 act: 0; MITF inh: 2; GPR151 ag: 5.3*; TEAD-YAP block: 7; GPR151 conf act: 0; GPR119 ag: 4

How did O=C(COC(=O)c1cc(O)[nH]c(=O)c1)Nc1cc(C(F)(F)F)ccc1Cl do in these assays?
FBW7 act: 0; MITF inh: 15; GPR151 ag: 2; TEAD-YAP block: -1
